SMILES strings stand for the structures. About 83,000 compounds went through this panel and 20% of them were active in at least one assay; those are over-represented in the sample as a whole.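 How to read the values: 0–100, growth inhibition (40 = 60% inhibited); 0, no net growth; -100 to 0, cell death (-40 = 40% of starting cells died; -100 = all dead).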 Values without a mark were called inactive. Calls of active or inactive are those of the source. Rule for the calls: active = growth percent below 10; inactive = the rest.

The test has as its system MDA-MB-468 breast. As to the kind of experiment: NCI-60 one-dose screen, 48 h (100 = growth as untreated, 0 = no growth, -100 = all killed). As to conditions: 10 µM unless noted.
As to `C[C@]12CC[C@H]3[C@@H](C[C@@H]4SC(Nc5cccc(F)c5)=N[C@@]45CC(=O)CC[C@]35C)[C@@H]1CCC2=O`, the growth is -2.99% (active). Turning to `O=C1NC(=O)C(Cc2ccccc2)(Cc2ccccc2)C(=O)N1`, the growth was 113%.

Turning to `COC(=O)[C@@H](C)C[C@H](Cc1ccccc1)NC(=O)c1csc([C@@H](C[C@H](C(C)C)N(C)C(=O)[C@H](C)NC(=O)[C@H]2CCCN2C)OC(C)=O)n1`, the growth was 25.8%. For `COc1cc([N+](=O)[O-])c2nc(C)ccc2c1[N+](=O)[O-]` the value was -9.11% (active); for `CN1C(=O)C(=Cc2cn(Cc3ccccc3)c3ccccc23)C(=O)N(C)C1=O`, -49.5% (active); for `COC(=O)C1=CO[C@@H](C)[C@@H]2CN3CCc4c([nH]c5cc(OC)ccc45)[C@@H]3C[C@H]12`, 107%. As to `O=[N+]([O-])/C=C/c1ccc([N+](=O)[O-])cc1`, the growth was 77.7%. For `Nc1ncnc2n[nH]nc12` the value was 51.6%; for `CNC(=O)Oc1ccccc1`, 101%.
